Screens (PubChem BioAssay)
This is a sample that favours compounds with a hit; in the whole collection about 0.45% have one here.
FMDV RLuc: Primary qHTS Assay for Foot and Mouth Disease Virus Antivirals against NCGC Sytravon and CBC Compound Libraries: Renilla Luciferase Signal. FMDV replicon cells, Renilla luciferase signal. Potency, µM (top dose mostly 57.5 µM), for inactives: at the highest dose activity change, negative = inhibition, actives largely listed as inhibitors. 120,000 compounds, 0.32% hits; note: nearly all actives have a fitted effect of over 55% in size
FMDV FLuc: Primary qHTS Assay for Foot and Mouth Disease Virus Antivirals against NCGC Sytravon and CBC Compound Libraries: Firefly Luciferase Signal | 120,000 compounds, 0.23% hits | Potency, µM (highest dose often 57.5 µM), for the others: at the top dose activity change, negative = inhibition, actives largely listed as inhibitors | FMDV antiviral cell assay, firefly luciferase signal; note: nearly all actives have a fitted effect of over 60% in size
* hit, by the source's call. Calls come from the whole dose curve. % is set by controls: 0 for no effect and ±100 for the full control effect; potency is the fitted concentration of half-maximal effect.

For O=c1c2ccccc2nc(/C=C/c2cccc3ccccc23)n1-c1ccccc1Cl the results were FMDV RLuc 25µM* and FMDV FLuc inconclusive.
For O=C(c1cc(F)cc(F)c1)N(Cc1ccco1)C1CC1 the results were FMDV RLuc -1% and FMDV FLuc 13%.
CC(C)NC(=O)/C(C#N)=C\c1ccc(O)cc1 was read as FMDV RLuc 8% and FMDV FLuc 79%.
`Cc1ccc(C)c(Nc2cc(C(=O)NCCCN(C)C3CCCCC3)c3ccccc3n2)c1` gave FMDV RLuc 32µM* and FMDV FLuc -14%.
Screening CCc1ccc(CN2CCc3nc(N4CCN(c5ccccc5F)CC4)ncc3C2)cc1 returned FMDV RLuc -13% and FMDV FLuc -1%.
Screening O=C(CSc1nc(C2CC2)n(-c2ccccc2)n1)N1CCN(c2ccc(O)cc2)CC1 returned FMDV RLuc 0% and FMDV FLuc 0%.
COc1ccc(N2CCN(C(=O)CCc3c(C)nc4cc(-c5cccc(F)c5)nn4c3C)CC2)cc1 was read as FMDV RLuc -4% and FMDV FLuc 25µM*.
For Cc1cc(C)cc(-n2ccnc2SCC(=O)Nc2ccccc2F)c1 the results were FMDV RLuc 20µM* and FMDV FLuc inconclusive.
For Cc1cccc(Nc2nc(C(=O)N3CCC(C)CC3)cs2)c1 the results were FMDV RLuc 13µM* and FMDV FLuc 25µM*.
`CCOc1cc(OCC)cc(C(=O)Nc2ccc(N3CCN(C(=O)c4ccccc4C)CC3)cc2)c1` gave FMDV RLuc -7% and FMDV FLuc -7%.
`O=[N+]([O-])c1cccc(NS(=O)(=O)c2ccccc2[N+](=O)[O-])c1` gave FMDV RLuc 182% and FMDV FLuc 12%.
`CCCCn1nc(C(=O)Nc2ccc(OC)c(OC3CCCC3)c2)c2ccccc2c1=O` gave FMDV RLuc 1% and FMDV FLuc 4%.
`O=C1C(=C(c2ccccc2)c2ccccc2)C(Cl)C(Cl)(Cl)c2ccccc21` (configuration not stated) gave FMDV RLuc 11µM* and FMDV FLuc inconclusive.
For COc1cccc(C2CC(=O)Nc3nc(N)sc32)c1OC(C)C (configuration not stated) the results were FMDV RLuc -4% and FMDV FLuc 6%.
Screening CC(=O)c1c(C)[nH]c(C(=O)C(C)N(C)Cc2cccc(F)c2)c1C (configuration not stated) returned FMDV RLuc 4µM* and FMDV FLuc inconclusive.
For Cn1c(=O)c2c(ncn2CCCOc2ccccc2)n(C)c1=O the results were FMDV RLuc -6% and FMDV FLuc 10%.
Screening Cc1cc(C(=O)Nc2c(C)nn(Cc3ccc(F)cc3)c2C)no1 returned FMDV RLuc 4% and FMDV FLuc 1%.
For C(=Nc1ccccc1)c1ccc(-c2cccs2)s1 the results were FMDV RLuc 8.9µM* and FMDV FLuc inconclusive.
Screening Nc1nc(F)nc2c1ncn2[C@@H]1O[C@H](CO)[C@@H](O)[C@@H]1O returned FMDV RLuc 14µM* and FMDV FLuc inconclusive.
Screening COc1ccc(CCNc2ncnc3onc(C)c23)c(OC)c1 returned FMDV RLuc 0.89µM* and FMDV FLuc inconclusive.
Screening Cc1ccnc(NS(=O)(=O)c2ccc(NC(=O)c3nc(SC(C)C)ncc3Cl)cc2)n1 returned FMDV RLuc -13% and FMDV FLuc -5%.
CCn1nc(C(=O)Nc2ccc(OC)c(Oc3ccc(OC)cc3)c2)c2ccccc2c1=O was read as FMDV RLuc 3% and FMDV FLuc 16%.
`CCOc1ccc(CCNc2ncnc3onc(C)c23)cc1OCC` gave FMDV RLuc 2.5µM* and FMDV FLuc 3.2µM*.
`COC(=O)c1ccc(COc2ccc3c(=O)c(-c4ccccc4OC)c(C)oc3c2)cc1` gave FMDV RLuc -35% and FMDV FLuc 1µM*.
`FC(F)(F)c1cc(-c2cccs2)nc(NC2CCCCC2)n1` gave FMDV RLuc 0% and FMDV FLuc -13%.
For CCOC(=O)c1c(NC(=O)C(CC)Oc2ccccc2)sc(C)c1C (configuration not stated) the results were FMDV RLuc -1% and FMDV FLuc -5%.
`CCCCNCc1ccccc1C(F)(F)F` gave FMDV RLuc 7% and FMDV FLuc 9%.
`Cc1ccccc1-c1nc(C#N)c(NCCN(C)C)o1` gave FMDV RLuc 17% and FMDV FLuc 0%.
`COc1cccc(CNC(=O)Cn2ccc3cc(S(=O)(=O)N4CCCC4)ccc32)c1OC` gave FMDV RLuc 18% and FMDV FLuc -16%.
`C=C(COC(C)=O)C1Cc2c(ccc3c2OC2COc4cc(OC)c(OC)cc4C2C3=O)O1` (configuration not stated) gave FMDV RLuc 0.2µM* and FMDV FLuc inconclusive.
`COc1ccccc1CNC(=O)Cn1c(=O)ccc2cc(S(=O)(=O)N3CCC(C)CC3)ccc21` gave FMDV RLuc 56% and FMDV FLuc 10%.
For Cc1cccc(NC(=O)c2ccc3c(c2)NC(=O)CS3)c1 the results were FMDV RLuc -3% and FMDV FLuc 134%.
`N#Cc1c(NC(=O)c2ccnn2C(F)F)sc2c1CCCC2` gave FMDV RLuc 3.2µM* and FMDV FLuc inconclusive.
For CC1=CC(=O)c2ccc3c4c(ccc1c24)CC3 the results were FMDV RLuc inconclusive and FMDV FLuc 31%.
For CC(C)CC(=O)n1nc(-c2ccco2)nc1NCc1cccs1 the results were FMDV RLuc 3% and FMDV FLuc 92%.
Screening Cc1c(O)ccc2c(CN3CCN(Cc4cccc(C(F)(F)F)c4)CC3)cc(=O)oc12 returned FMDV RLuc -38% and FMDV FLuc -45%.
For CC(Oc1ccc(F)cc1)C(=O)Nc1nc(-c2ccc(F)cc2)ns1 (configuration not stated) the results were FMDV RLuc 22µM* and FMDV FLuc 22µM*.
Screening CCc1ccc2occ(CC(=O)Nc3ccc(C)c(C)c3)c2c1 returned FMDV RLuc inconclusive and FMDV FLuc 25µM*.
For N#C/C(=C/c1ccc2ncccc2c1)c1nc2ccccc2[nH]1 the results were FMDV RLuc 1% and FMDV FLuc 46%.
Cc1c(-c2ccccc2)oc2c(C(=O)OCC(=O)Nc3ccc(F)c(F)c3F)cccc2c1=O was read as FMDV RLuc -2% and FMDV FLuc 9%.
`COc1cccc(NC(=O)CN(C)S(=O)(=O)c2ccc3nc(C)sc3c2)c1` gave FMDV RLuc -8% and FMDV FLuc 15%.
COc1cc(C2CC(=O)Nc3nc(N4CCCCC4)sc32)ccc1OCC(N)=O (configuration not stated) was read as FMDV RLuc 0% and FMDV FLuc 19%.
Screening COc1ccc(C(Nc2ncc(C(F)(F)F)cc2Cl)c2nccn2C)cc1 (configuration not stated) returned FMDV RLuc 4% and FMDV FLuc -14%.
Screening COc1cc(Cl)c(C)cc1NC(=O)CCn1cnc2onc(-c3ccc(F)cc3)c2c1=O returned FMDV RLuc -1% and FMDV FLuc 9%.
CS(=O)(=O)N1CCCc2cc(C(=O)c3cc4ccccc4o3)ccc21 was read as FMDV RLuc inconclusive and FMDV FLuc -17%.
